NADH enzymes: inhibitors of PK/LDH coupling enzymes, profiling panel, artefact control, biochemical, MLSMR library; IC50, µM (series often up to 10 µM), without a hit: at the highest dose inhibition; coupled PK/LDH NADH assays, four targets; 65,000 tested, 0.02% active;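 active means single-dose screening hits from any of four coupled enzyme assays that gave an IC50 when retested across doses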;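 further: the DPM-DC format reads NADH fluorescence rather than 340 nm absorbance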
Spn MK inh: S. pneumoniae MK inhibitors, primary screen, biochemical, PK/LDH-coupled NADH absorbance; mevalonate kinase [Streptococcus pneumoniae D39]; purified MK, PK/LDH-coupled NADH absorbance 340 nm; inhibition, % at 10 µM; 65,000 tested, 0.48% active; AID 555, 2006;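 active means ranked among the strongest by inhibition in the single 10 µM screen, a fixed top-ranked set picked for dose follow-up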
Autofluor 339: intrinsic fluorescence of library compounds, ex339/em460 – biochemical, MLSMR library, data from DPM-DC assay, artefact control, profiling panel; compound autofluorescence, ex339/em460 nm, NADH buffer; active compounds read high; 1 = no-compound wells, NADH background; fluorescence fold increase at 10 µM; 65,000 tested, 5.5% active;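 active means at 10 µM, mean starting fluorescence two-fold or more over control wells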;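 further: signal is the first read of a kinetic run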
PMK inhibit: S. pneumoniae PMK inhibitors, primary screen, biochemical, mevalonate pathway, pilot trial included; inhibition, % at 10 µM; phosphomevalonate kinase (Streptococcus pneumoniae D39); 65,000 tested, 0.49% active; purified PMK, PK/LDH-coupled NADH absorbance 340 nm;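 active means top-ranked compounds by inhibition in the single 10 µM screen, taking a fixed number of the strongest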;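 further: 0% = full reaction with DMSO carrier and 100% = background rate without enzyme reaction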
Abs 340nm: compound light absorbance at 340 nm, profiling panel, artefact control, biochemical, MLSMR library, data from PS, PMK, MK assays | compound absorbance at 340 nm, fold over control | fold change at 10 µM | 65,000 tested, under 10 active;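 active means at 10 µM dose, initial 340 nm absorbance at least 2 fold that of control wells; inactive means change under 2 fold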;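 further: initial absorbance extrapolated from kinetic A340 decline of NADH oxidation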
Spn DPM-DC inh: S. pneumoniae DPM-DC inhibitors, primary screen, biochemical, PK/LDH-coupled NADH fluorescence; AID 556, 2006; purified DPM-DC; diphosphomevalonate decarboxylase (Streptococcus pneumoniae D39); 65,000 tested, 0.49% active; calls only at 10 µM;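 active means the 320 compounds with the highest percent inhibition in the single-dose primary screen, excluding strongly autofluorescent ones, cut at about 32% in these data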;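 further: kinetic rate of NADH fluorescence loss reporting ADP formed by the decarboxylase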
* marks the source's active call; other numbers are inactive results; i = inactive; . = not tested or not shown; + = active, no number; ! = not active in a repeat. In the library only some 6.3% were active in any assay of this set; here they are far more common.

SMILES	NADH enzymes	Spn MK inh	Autofluor 339	PMK inhibit	Abs 340nm	Spn DPM-DC inh
CCOc1ccc(C2C(C(=O)OC)=CN(CCOC)C=C2C(=O)OC)cc1	3%	6	2.5*	0	1.1	.
CCCCCCNC(=O)Cc1nc2nc(C)cc(C)n2n1	9%	7	1	20	1	i
COCCn1c(SCC(=O)OC(C)C)nnc1-c1ccccc1	4%	1	1	11	1	i
COc1cc(C)c(C(N)=O)c(OC)n1	5%	2	1.1	12	1	i
COc1ccc2c(c1)OCC1=C2CCC2(C)C(=O)CC=C12 (configuration not stated)	7%	6	3.6*	7	1.1	.
Cc1ccc(CCNC(=O)c2coc3nc4ccccc4nc23)cc1	4%	1	2.3*	12	1	i
CCOC(=O)c1nn(-c2ccc3c(c2)CCN3C(C)=O)cc1O	3%	6	2.2*	0	1.1	.
O=C(O)c1[nH]c2ccccc2c1NS(=O)(=O)Cc1ccccc1	6%	3	2.4*	4	1	i
COc1ccc(C)cc1NC(=O)CCC(=O)Nc1ccc2nc(N3CCN(C)CC3)cc(C)c2c1	15%	8	2.5*	8	1	i
Cn1c(C(=O)OCC(=O)NCCc2ccccc2)cc2sccc21	7%	8	1	13	0.98	i
CCCCn1nnc(NC(=O)c2ccc(-c3ccccc3)cc2)n1	3%	4	1.1	6	1.1	i
COCCn1cc(C(=O)NCCCN2CCC(C)CC2)c2c3ccccc3n(C)c2c1=O	8%	0	2.5*	15	1	+
COc1ccc(-c2cc(-c3cccs3)c(C#N)c(SCC(=O)NCc3ccco3)n2)cc1	10%	8	2.5*	4	1	i
N#Cc1nc(-c2cccs2)oc1NCc1ccc(Cl)cc1	4%	12	3*	9	1	.
COc1cccc(N2CCN(C3CC(=O)N(c4ccc(C)c(Cl)c4)C3=O)CC2)c1 (configuration not stated)	18%	40*	1	11	1	i
CCc1cc2c(C)cc(=O)oc2cc1OC(=O)C1CCCN1C(=O)OC(C)(C)C (configuration not stated)	11%	10	4.9*	11	1	.
O=C(CN1CCC2(CC1)OCCO2)c1ccc2cc[nH]c2c1	10%	0	3.2*	13	1.1	i
COCc1cc(C)c2c(N)c(C#N)sc2n1	4%	0	2.4*	21	1	.
CCOC(=O)c1cnn(-c2cc(C)c3ccccc3n2)c1N	6%	11	1.1	7	1.4	i
CCOC(=O)c1ccc(NS(=O)(=O)c2cnc[nH]2)cc1	5%	10	1	5	0.97	i
NCC[C@H](O)C(=O)N[C@@H]1C[C@H](N)[C@@H](O[C@H]2O[C@H](CN)[C@@H](O)[C@H](O)[C@H]2O)[C@H](O)[C@H]1O[C@H]1O[C@H](CO)[C@@H](O)[C@H](N)[C@H]1O	1%	4	1.1	0	1	i
CCOC(=O)C1CCCN(Cc2ccc(OC)cc2OC)C1 (configuration not stated)	16%	49*	1.1	0	1.1	i
O=C(CSCc1ccc(Cl)cc1)c1ccco1	3%	10	1.1	0	0.99	i
Cc1nn(C)c(C)c1CN(C)C(=O)c1cc2nc(-c3ccco3)cc(C(F)(F)F)n2n1	8%	1	2.5*	14	1.1	i
CC(C)N1C(=O)CCC1C(=O)N1CCCc2ccccc21 (configuration not stated)	7%	0	1.1	19	1	i
SMILES	NADH enzymes	Spn MK inh	Autofluor 339	PMK inhibit	Abs 340nm	Spn DPM-DC inh
CN(C)c1nc2sc3c(c2c(=O)n1C)CC(C)(C)OC3	7%	10	1.1	10	1.1	i
Cc1ccc(-c2nc3ccccc3n3nnnc23)cc1	8%	9	3.8*	7	1.1	.
Nc1nc(SCC(=O)C23CC4CC(CC(C4)C2)C3)n[nH]1	4%	2	1.1	11	0.96	i
N#Cc1sc2nc3c(c(-c4ccco4)c2c1N)CCCC3	6%	11	1.3	6	1	i
COc1cc(CN2CCN(c3cccc(Cl)c3)CC2)cc(OC)c1OC	2%	3	1	3	1	i
Cc1ccccc1C(=O)NCc1ccncc1	8%	11	1.1	8	1	i
COc1ccc(N2CCN(C(=O)CCNS(=O)(=O)c3ccc4c(c3)CCC(=O)N4)CC2)cc1	7%	8	2.1*	13	1	i
CCCCN(C(=O)NC(=O)Nc1ccccc1OC)S(C)(=O)=O	4%	5	1.1	6	0.99	i
CCOc1ccc2nc(NC(=O)C3CCN(c4cnccn4)CC3)sc2c1	10%	0	2.6*	11	1	i
CN(C)c1ccc(-c2nn3c(C4CCCCC4)nnc3s2)cc1	11%	4	2.5*	4	1.1	i
CCn1c(SC(=O)NC2CCCCC2)nnc1-c1cccs1	18%	11	1.9	25*	1	.
N=c1c(S(=O)(=O)c2ccccc2)cc2c(=O)n3ccccc3nc2n1CC1CCCO1 (configuration not stated)	10%	6	3.1*	4	1	i
O=C(Nn1cnnc1)c1cc2cc(Br)ccc2oc1=O	9%	9	1.2	9	1.1	i
CCc1ccc2[nH]c(=O)c(CN(CCCN3CCOCC3)C(=O)Nc3ccc(Cl)cc3)cc2c1	4%	3	1.2	10	0.99	i
Cc1nc(COC(=O)c2c(C)nn(-c3ccccc3)c2C)cs1	6%	7	1.1	11	1	i
CCCCOC(=O)c1cc(=O)[nH]c2ccccc12	8%	6	2.1*!	10	1.1	i
CN(c1ccccc1)C(c1ccc(F)cc1)c1nnnn1C1CCCC1 (configuration not stated)	5%	5	1.1	9	0.97	i
